# Compounds with a hit are over-represented: about 6.8% of the library has one in this group of screens.
# Pf Dd2 inh: P. falciparum Dd2 growth inhibition; SYBR Green, 72 h; active compounds read low; AID 1159554; 94,000 tested, 2.3% active; activity change, % at 10 µM; in the data active means activity change below about -80%
# T cruzi growth: inhibitors of T. cruzi proliferation | T. cruzi beta-gal in NIH3T3, GalScreen luminescence, 90 h | inhibition, % at 8.34 µM | 77,000 tested, 5.9% active;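 active means mean inhibition above about 93%, with at least 55% of replicates each passing it, limit read from the data, passing the limit was not always enough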
# C diff HTS: inhibitors of Clostridium difficile growth | AID 1259249 | 86,000 tested, 0.25% active | growth activity, negative = inhibition, % at 16 µg/mL (by protocol) | Clostridium difficile clinical isolate growth, OD600, 24 h; active compounds read low;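 active means mean growth activity at or below -80% and every replicate also at or below -80%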;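 further: 0% = DMSO wells and -100% = levofloxacin 16 µg/mL wells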
# Active calls of the source: *; x = no result given.
SMILES,Pf Dd2 inh,T cruzi growth,C diff HTS
C[C@H](CO)N1C[C@H](C)[C@H](CN(C)C(=O)Nc2cccc(C(F)(F)F)c2)OCc2ccccc2-c2ccccc2C1=O,-31.6,74.4,1.9
C[C@H](CO)N1C[C@H](C)[C@@H](CN(C)Cc2ccccc2)Oc2c(cccc2N(C)C)C1=O,18.6,8.7,-14.4
O=C(C[C@H]1CC[C@H]2[C@@H](COC[C@H](O)CN2Cc2ccc(Cl)cc2)O1)NCc1ccccc1Cl,-6.7,54.8,-0.4
O=C(C[C@H]1C[C@H]2c3cc(NC(=O)c4ccc5c(c4)OCO5)ccc3O[C@H]2[C@@H](CO)O1)NCc1cc(F)ccc1F,31.4,49.8,x
CCCC#Cc1ccc2c(c1)O[C@H](CN(C)CCC)[C@H](C)CN([C@@H](C)CO)S2(=O)=O,-79.1,74.6,5.0
COc1ccccc1-c1ccccc1[C@@H]1[C@@H](C#N)N(C(=O)C2CCOCC2)[C@H]1CO,3.3,x,-1.6
CN(C)CC(=O)N[C@@H]1CC[C@@H](CCNC(=O)Nc2ccc(F)cc2)O[C@@H]1CO,-49.0,39.3,x
C[C@@H]1CN([C@@H](C)CO)C(=O)c2ccccc2-c2ccccc2CO[C@H]1CN(C)C(=O)Nc1cccc(C(F)(F)F)c1,-87.4*,48.8,0.3
CO[C@H]1CN(C)C(=O)c2ccc(NS(=O)(=O)CC(F)(F)F)cc2OC[C@H](C)N(C(=O)c2ccc3c(c2)OCO3)C[C@H]1C,8.7,15.4,5.9
CO[C@H]1CN(C)C(=O)c2ccc(NC(=O)Nc3ccccc3Cl)cc2OC[C@@H](C)NC[C@H]1C,-25.0,-3.0,x
COc1ccc(S(=O)(=O)N(C)C[C@@H]2OCCCC[C@H](C)Oc3ccc(NC(=O)Nc4cccc5ccccc45)cc3C(=O)N([C@@H](C)CO)C[C@H]2C)cc1,-89.2*,18.2,0.5
C[C@@H]1CCCCO[C@@H](CN(C)Cc2ccccc2)[C@@H](C)CN([C@@H](C)CO)C(=O)c2cc(NC(=O)Nc3ccc(C(F)(F)F)cc3)ccc2O1,-61.9,86.2,29.0
CO[C@@H]1CN(C)C(=O)c2ccc(NC(=O)C3CC3)cc2OC[C@@H](C)N(Cc2ccccc2)C[C@H]1C,-80.4*,31.3,x
C[C@H]1CN([C@@H](C)CO)C(=O)Cc2cc(NC(=O)Nc3ccc4c(c3)OCO4)ccc2O[C@@H]1CN(C)C(=O)Nc1cccc2ccccc12,14.5,4.1,-1.7
C[C@@H]1CN([C@H](C)CO)C(=O)c2cccc(NC(=O)c3ccc(-c4nccs4)cc3)c2O[C@H]1CN(C)Cc1ccc(Oc2ccccc2)cc1,-52.5,77.7,x
COc1ccc(CN2C[C@H](C)[C@@H](OC)CN(C)C(=O)c3ccc(NC(=O)c4nc5ccccc5s4)cc3OC[C@@H]2C)cc1,-90.0*,93.4,-0.2
CCCC(=O)Nc1ccc2c(c1)OC[C@@H](C)N(Cc1cccc(F)c1)C[C@@H](C)[C@H](OC)CN(C)C2=O,-87.5*,90.3,x
Cc1cccc(S(=O)(=O)N2C[C@@H](O)COC[C@@H]3O[C@@H](CC(=O)Nc4ccc(-c5ccccc5)cc4)CC[C@H]32)c1,-60.6,72.3,8.0
COc1ccc(C#Cc2ccc3c(c2)[C@H]2[C@H](CCN2C(=O)c2ccccn2)[C@H](CO)N3)cc1,-88.3*,x,50.3
O=C(c1ccccn1)N1CC(=O)N2[C@H](C1)[C@@H](c1ccc(C#CCc3ccccc3)cc1)[C@@H]2CO,-81.9*,x,-3.6
COc1cccc(CNC(=O)[C@H]2[C@H](CO)[C@H]3Cn4c(ccc(-c5cccnc5)c4=O)[C@H]3N2C)c1,15.6,12.4,-0.5
C[C@@H]1CCCCO[C@@H](CN(C)S(=O)(=O)c2ccccc2)[C@@H](C)CN([C@H](C)CO)C(=O)c2cc(NC(=O)Nc3ccc(C(F)(F)F)cc3)ccc2O1,-71.3,55.9,10.3
COc1ccccc1CN1[C@@H]2CN(C(=O)c3ccc(F)cc3)c3ccccc3[C@@H]2[C@@H]1CO,-8.7,9.4,3.1
CNC[C@@H]1OCCCC[C@@H](C)Oc2ccc(NC(=O)Cc3ccccc3)cc2C(=O)N([C@@H](C)CO)C[C@H]1C,39.6,-22.7,-0.9
CNC(=O)C[C@@H]1CC[C@H]2[C@H](COc3ccc(NC(=O)c4cscn4)cc3C(=O)N2C)O1,-4.9,46.8,1.3
C[C@H](CO)N1C[C@H](C)[C@H](CN(C)S(=O)(=O)c2ccc(F)cc2)OCc2ccccc2-c2c(n(C)c3ccccc23)C1=O,-87.4*,83.9,x
C[C@@H]1CN([C@@H](C)CO)C(=O)c2ccccc2-c2ccccc2CO[C@H]1CN(C)C(=O)Nc1cccc(F)c1,-83.4*,22.4,x
C[C@H](CO)N1C[C@H](C)[C@@H](CN(C)CC2CC2)OCCCC[C@H](C)Oc2ccc(NS(C)(=O)=O)cc2C1=O,53.8,30.6,-8.1
